Laboratory results reported in PubChem BioAssay (EPA / NIEHS).
The source made the active and inactive calls. Rule for the calls: active = hit-call score of the fitted dose curve at least 0.9, where 1 is the maximum; inactive = score below 0.9.

Key:
Conditions in all cases: mRNA level, 48 h; actives raise or lower the signal
[1] = read-out: Early growth response protein 1 (EGR1) transcription factor, EGR1 (gene 1958); assay: LTEA_HepaRG_EGR1: Life Technologies and Expression Analysis (LTEA) Assay for Early growth response protein 1 (EGR1) transcription factor using HepaRG (AID 2283490)
Method in brief: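 Differentiated HepaRG cells in serum-free induction medium exposed 48 hours, duplicate, to 8 half-log concentrations up to 100 uM in 0.5% DMSO. EGR1 mRNA measured by TaqMan qRT-PCR, normalized to ACTB, GAPDH, POLR2A; bidirectional fit versus DMSO.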

[2] = read-out: Ezrin (EZR), EZR (gene 7430); assay: LTEA_HepaRG_EZR: Life Technologies and Expression Analysis (LTEA) Assay for Ezrin (EZR) using HepaRG (AID 2283491)
Method in brief: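 Gain or loss of EZR mRNA is scored relative to 0.5% DMSO in human HepaRG cultures treated 48 h with test chemicals in duplicate, eight half-log concentrations from 100 uM.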

[3] = read-out: Cytochrome P450 3A7 (Homo sapiens) (UniProt P24462); assay: LTEA_HepaRG_CYP3A7: Life Technologies and Expression Analysis (LTEA) Assay for CYP3A7 using HepaRG (AID 2283492)
Method in brief: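 qRT-PCR of CYP3A7 in HepaRG lysates after 48 h treatment; concentration-response (8 points, max 100 uM) analysed bidirectionally relative to 0.5% DMSO controls.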

CYP3A5 (gene 1577) = assay: LTEA_HepaRG_CYP3A5: Life Technologies and Expression Analysis (LTEA) Assay for CYP3A5 using HepaRG (AID 2283493)
Method in brief: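 HepaRG plated 48 h, switched to serum-free induction medium, chemicals added 48 h (max 100 uM, half-log, 0.5% DMSO). RNA isolated; CYP3A5 by TaqMan qRT-PCR. Gain/loss vs DMSO.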

[4] = read-out: Fatty Acid-Binding Protein 1 (FABP1), FABP1 (gene 2168); assay: LTEA_HepaRG_FABP1: Life Technologies and Expression Analysis (LTEA) Assay for Fatty Acid-Binding Protein 1 (FABP1) using HepaRG (AID 2283494)
Method in brief: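 Differentiated human HepaRG cells exposed 48 h in serum-free induction medium to eight half-log concentrations up to 100 uM (0.5% DMSO), duplicate. FABP1 mRNA by qRT-PCR, normalised to ACTB, GAPDH, POLR2A; bidirectional fitting against DMSO.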

[5] = read-out: Cytochrome P450 4A22 (Homo sapiens) (UniProt Q5TCH4); assay: LTEA_HepaRG_CYP4A22: Life Technologies and Expression Analysis (LTEA) Assay for Cytochrome P450 4A22 (CYP4A22) using HepaRG (AID 2283495)
Method in brief: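 Concentration-response (8 points, max 100 uM, 0.5% DMSO) in human HepaRG liver cells after 48 h exposure. CYP4A22 mRNA by TaqMan qRT-PCR with housekeeping-gene normalization.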

[6] = read-out: Cytochrome P450 7A1 (Homo sapiens) (UniProt P22680); assay: LTEA_HepaRG_CYP7A1: Life Technologies and Expression Analysis (LTEA) Assay for Cytochrome P450 7A1 (CYP7A1) using HepaRG (AID 2283496)
Method in brief: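 HepaRG cells plated 48 h, then switched to serum-free induction medium and exposed in duplicate for 48 h to 8-point half-log series from 100 uM in 0.5% DMSO. CYP7A1 mRNA by qRT-PCR (TaqMan), normalized to ACTB/GAPDH/POLR2A; bidirectional fit versus DMSO.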

[7] = read-out: Glutathione S-Transferase (GSTA2), GSTA2 (gene 2939); assay: LTEA_HepaRG_GSTA2: Life Technologies and Expression Analysis (LTEA) Assay for Glutathione S-Transferase (GSTA2) using HepaRG (AID 2283497)
Method in brief: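 Differentiated human HepaRG cells were exposed in duplicate for 48 h in serum-free induction medium, 8 points from 100 uM top in half-log steps, 0.5% DMSO. GSTA2 mRNA was measured by TaqMan qRT-PCR, normalized to ACTB, GAPDH and POLR2A; bidirectional fit versus DMSO.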

[8] = read-out: Glutamate-cysteine ligase catalytic (GCLC), GCLC (gene 2729); assay: LTEA_HepaRG_GCLC: Life Technologies and Expression Analysis (LTEA) Assay for Glutamate-cysteine ligase catalytic (GCLC) using HepaRG (AID 2283498)
Method in brief: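 Differentiated HepaRG cells exposed 48 h in serum-free induction medium, eight-point half-log series topping at 100 uM in 0.5% DMSO, duplicates. GCLC mRNA by qRT-PCR normalized to ACTB, GAPDH and POLR2A, fitted bidirectionally versus DMSO.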

[9] = read-out: growth arrest and DNA damage 45 (GADD45G), GADD45G (gene 10912); assay: LTEA_HepaRG_GADD45G: Life Technologies and Expression Analysis (LTEA) Assay for growth arrest and DNA damage 45 (GADD45G) using HepaRG (AID 2283499)
Method in brief: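 Concentration-response in HepaRG: 48 h dosing, 0.5% DMSO, highest level 100 uM. GADD45G expression by qRT-PCR, normalised to endogenous controls; bidirectional fit to DMSO.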

[10] = read-out: Glutamate-cysteine ligase regulatory (GCLM), GCLM (gene 2730); assay: LTEA_HepaRG_GCLM: Life Technologies and Expression Analysis (LTEA) Assay for Glutamate-cysteine ligase regulatory (GCLM) using HepaRG (AID 2283500)
Method in brief: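 Cells were plated, cultured 48 h, switched to serum-free induction medium, then dosed in duplicate for 48 h at eight half-log concentrations up to 100 uM. RNA was then profiled by qRT-PCR; gain or loss versus DMSO was fitted.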

[11] = read-out: Glutathione S-transferase M3 (GSTM3), GSTM3 (gene 2947); assay: LTEA_HepaRG_GSTM3: Life Technologies and Expression Analysis (LTEA) Assay for Glutathione S-transferase M3 (GSTM3) using HepaRG (AID 2283501)
Method in brief: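 Expression of GSTM3 is determined by qRT-PCR in human liver HepaRG cells treated 48 h with an 8-point half-log range from 100 uM in 0.5% DMSO.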

[12] = read-out: Heat shock 70 kDa protein 1 (HSPA1A), gene 3303; assay: LTEA_HepaRG_HSPA1A: Life Technologies and Expression Analysis (LTEA) Assay for Heat shock 70 kDa protein 1 (HSPA1A) using HepaRG (AID 2283502)
Method in brief: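 Readout is HSPA1A transcript level by microfluidic qRT-PCR, normalized to three housekeeping genes and analysed for gain or loss of signal relative to 0.5% DMSO. Human HepaRG cultures received test chemicals for 48 h at up to 100 uM.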

[13] = read-out: Hypoxia-inducible factor 1-alpha (Homo sapiens) (UniProt Q16665); assay: LTEA_HepaRG_HIF1A: Life Technologies and Expression Analysis (LTEA) Assay for Hypoxia-inducible factor 1 (HIF1A) Trancription factor using HepaRG (AID 2283503)
Method in brief: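 Differentiated HepaRG cells in serum-free induction medium exposed 48 h, in duplicate, to 8-point half-log series from 100 uM in 0.5% DMSO. HIF1A mRNA measured by TaqMan qRT-PCR, normalized to ACTB/GAPDH/POLR2A, fitted bidirectionally versus DMSO.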

[14] = read-out: 3-Hydroxy-3-Methylglutaryl-CoA Synthase 2 (HMGCS2), HMGCS2 (gene 3158); assay: LTEA_HepaRG_HMGCS2: Life Technologies and Expression Analysis (LTEA) Assay for 3-Hydroxy-3-Methylglutaryl-CoA Synthase 2 (HMGCS2) using HepaRG (AID 2283504)
Method in brief: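 This steatosis marker was read as HMGCS2 mRNA change in HepaRG cells treated 48 h with up to 100 uM chemical. Normalisation used housekeeping genes; activity in either direction was fitted relative to 0.5% DMSO vehicle.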

HGF (gene 3082) = assay: LTEA_HepaRG_HGF: Life Technologies and Expression Analysis (LTEA) Assay for Hepatocyte Growth Facto (HGF) using HepaRG (AID 2283505)
Method in brief: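 Using HepaRG monolayers kept in 0.5% DMSO, chemicals were tested in duplicate over eight half-log concentrations from 100 uM for 48 h. Endpoint: HGF mRNA change relative to DMSO, normalized to ACTB/GAPDH/POLR2A.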

[15] = read-out: Insulin Like Growth Factor 1 (IGF1), IGF1 (gene 3479); assay: LTEA_HepaRG_IGF1: Life Technologies and Expression Analysis (LTEA) Assay for Insulin Like Growth Factor 1 (IGF1) using HepaRG (AID 2283506)
Method in brief: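 HepaRG, plated 48 h, then switched to serum-free induction media; test chemical 8-pt half-log from 100 uM (0.5% DMSO), duplicate, 48 h. Lysis in RLT, TaqMan qRT-PCR, norm. ACTB/GAPDH/POLR2A. Bidirectional fit vs DMSO.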

[16] = read-out: Intercellular Adhesion Molecule 1 (ICAM1), ICAM1 (gene 3383); assay: LTEA_HepaRG_ICAM1: Life Technologies and Expression Analysis (LTEA) Assay for Intercellular Adhesion Molecule 1 (ICAM1) using HepaRG (AID 2283507)
Method in brief: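 Using the human liver line HepaRG, compounds are tested in duplicate over 48 h at concentrations up to 100 uM. Expression is determined by TaqMan qRT-PCR, normalized to endogenous controls, and analysed relative to 0.5% DMSO vehicle.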

[17] = read-out: Insulin-like growth factor-binding protein 1 (IGFBP1), IGFBP1 (gene 3484); assay: LTEA_HepaRG_IGFBP1: Life Technologies and Expression Analysis (LTEA) Assay for Insulin-like growth factor-binding protein 1 (IGFBP1) using HepaRG (AID 2283508)
Method in brief: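 HepaRG, 48 h, 8 conc. (max 100 uM, half-log), duplicates, 0.5% DMSO. Readout: TaqMan qRT-PCR, ACTB/GAPDH/POLR2A normalisation. Fit: bidirectional vs DMSO.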

[18] = read-out: Interleukin 6 (IL6), IL6 (gene 3569); assay: LTEA_HepaRG_IL6: Life Technologies and Expression Analysis (LTEA) Assay for Interleukin 6 (IL6) using HepaRG (AID 2283509)
Method in brief: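 HepaRG cells exposed in duplicate for 48 h to eight half-log concentrations, top 100 uM, in 0.5% DMSO serum-free induction medium. mRNA measured by qRT-PCR, normalized to ACTB, GAPDH and POLR2A. Bidirectional fit versus DMSO.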

Measured: AC50

Cytochrome P450 3A7 (Homo sapiens), sequence (P24462 whole entry, looked up): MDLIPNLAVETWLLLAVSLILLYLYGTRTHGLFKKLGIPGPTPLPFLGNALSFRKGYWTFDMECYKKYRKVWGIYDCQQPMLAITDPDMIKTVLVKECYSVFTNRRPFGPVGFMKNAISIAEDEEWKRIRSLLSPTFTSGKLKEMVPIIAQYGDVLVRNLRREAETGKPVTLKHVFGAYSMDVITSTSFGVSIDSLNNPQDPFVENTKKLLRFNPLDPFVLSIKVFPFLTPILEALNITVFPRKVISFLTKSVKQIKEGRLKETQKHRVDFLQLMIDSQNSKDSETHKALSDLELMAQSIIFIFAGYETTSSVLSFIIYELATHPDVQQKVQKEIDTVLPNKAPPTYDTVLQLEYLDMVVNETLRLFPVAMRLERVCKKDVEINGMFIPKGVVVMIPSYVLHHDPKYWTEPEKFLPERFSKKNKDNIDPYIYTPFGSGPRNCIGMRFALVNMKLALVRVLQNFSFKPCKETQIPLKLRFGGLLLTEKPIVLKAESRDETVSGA
Hypoxia-inducible factor 1-alpha (Homo sapiens), sequence (Q16665 whole entry, looked up): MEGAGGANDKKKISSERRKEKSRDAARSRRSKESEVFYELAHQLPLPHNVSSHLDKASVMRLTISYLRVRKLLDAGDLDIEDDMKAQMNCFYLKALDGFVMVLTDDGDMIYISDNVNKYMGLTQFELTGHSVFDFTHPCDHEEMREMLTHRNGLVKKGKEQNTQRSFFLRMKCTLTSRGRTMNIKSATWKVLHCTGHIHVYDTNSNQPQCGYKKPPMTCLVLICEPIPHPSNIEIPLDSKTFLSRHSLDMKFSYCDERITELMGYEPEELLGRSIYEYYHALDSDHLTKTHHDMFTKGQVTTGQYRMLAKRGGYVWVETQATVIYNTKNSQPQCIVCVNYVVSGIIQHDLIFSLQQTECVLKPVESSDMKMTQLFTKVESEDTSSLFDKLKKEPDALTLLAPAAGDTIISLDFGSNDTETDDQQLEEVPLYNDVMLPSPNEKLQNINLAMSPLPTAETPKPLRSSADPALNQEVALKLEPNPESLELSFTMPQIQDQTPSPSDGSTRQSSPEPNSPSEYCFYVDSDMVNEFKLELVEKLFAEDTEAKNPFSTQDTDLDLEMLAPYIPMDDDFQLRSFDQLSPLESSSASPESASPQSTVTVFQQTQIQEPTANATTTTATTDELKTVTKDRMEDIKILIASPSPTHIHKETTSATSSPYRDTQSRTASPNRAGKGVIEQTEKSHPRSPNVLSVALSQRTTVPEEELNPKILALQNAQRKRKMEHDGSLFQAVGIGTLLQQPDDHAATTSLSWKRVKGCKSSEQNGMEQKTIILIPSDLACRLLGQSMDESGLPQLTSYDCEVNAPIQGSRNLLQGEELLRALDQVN

Cc1[nH]c(=O)n(C(C)(C)C)c(=O)c1Cl
active: [6] 18.8 µM | [17] 50 µM
inactive: all other assays above

CC(C)(C)C(O)/C(=C\c1ccc(Cl)cc1Cl)n1cncn1 (stereo not given)
inactive: [3] | CYP3A5 (gene 1577) | [10] | [11] | HGF (gene 3082)
active: [1] 33.8 µM | [2] 86.6 µM | [4] 30.5 µM | [5] 21.1 µM | [6] 32.6 µM | [7] 27.3 µM | [8] 81.5 µM | [9] 29.5 µM | [12] 93.3 µM | [13] 82.3 µM | [14] 30.7 µM | [15] 91.2 µM | [16] 50 µM | [17] 56.9 µM | [18] 94.6 µM

CC[C@H](C)[C@H]1O[C@]2(C=C[C@@H]1C)C[C@@H]1C[C@@H](C/C=C(\C)[C@@H](O[C@H]3C[C@H](OC)[C@@H](O[C@H]4C[C@H](OC)[C@@H](O)[C@H](C)O4)[C@H](C)O3)[C@@H](C)/C=C/C=C3\CO[C@@H]4[C@H](O)C(C)=C[C@@H](C(=O)O1)[C@]34O)O2 (tested in a mixture with another compound)
inactive: [1] | [3] | [9] | HGF (gene 3082)
active: [2] 7.92 µM | CYP3A5 (gene 1577) 6 µM | [4] 8.68 µM | [5] 10.2 µM | [6] 15 µM | [7] 7.88 µM | [8] 7.09 µM | [10] 7.66 µM | [11] 9.57 µM | [12] 44.2 µM | [13] 19 µM | [14] 16.2 µM | [15] 16 µM | [16] 13.6 µM | [17] 11.6 µM | [18] 18.6 µM

C#CCN1C(=O)COc2cc(F)c(N3C(=O)C4=C(CCCC4)C3=O)cc21
active: [1] 12 µM | [3] 0.97 µM | [4] 25.4 µM | [5] 16.1 µM | [15] 23.5 µM
inactive: all other assays above

CCc1ccc(C(=O)NN(C(=O)c2cc(C)cc(C)c2)C(C)(C)C)cc1
active: [1] 50 µM | [3] 12.1 µM | [4] 50 µM | [5] 74.4 µM | [6] 4.22 µM | [12] 81.7 µM | [14] 50 µM
inactive: all other assays above
